Screening data as filed in PubChem.
Rows were chosen to be rich in hits. Some 4% of all compounds tested hit in one or more screens of this group.
MITF TRPM1 inh: inhibitors of MITF-dependent TRPM1 promoter reporter, primary screen, cell-based, SK-MEL-5, single point, luciferase; SK-MEL-5 TRPM1 promoter luciferase, 24 h; inhibition, % at 12.5 µM; actives 0.83% (n = 330,000);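 active = mean inhibition across replicates of 60% or more, whatever share of single replicates reaches that level; inconclusive = some that reach 60%, reason not given; inactive = mean inhibition across replicates below 60%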
Wnt act: Wnt/beta-catenin pathway activators, primary screen, cell-based, plate reader, single point; Wnt/beta-catenin reporter cell assay, activator; activation, % at 9.35 µM; actives 1.2% (n = 300,000); in the data active = activation above about 30%, passing the limit was not always enough; inconclusive = no clear call, values can overlap the other calls;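 also: 0% = neutral control wells and 100% = positive control wells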
esBAF inh: Bmi1 luciferase reporter increase in mESCs, primary screen, esBAF inhibitor project, mouse ES cells, Bmi1 luciferase knock-in, single point. 24 h; 100% = twice the neutral-well signal. reporter increase, % at 12.5 µM. actives 2% (n = 350,000). AID 602393, 2012; in the data active = activation above about 40%; inconclusive = no clear call, values can overlap the other calls;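 also: 0% = median of the plate's neutral control wells and 100% = double that signal; a rise in the Bmi1 reporter signal indicates esBAF inhibition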
EBV LMP1 NFkB: EBV LMP1-driven NF-kappaB luciferase reporter inhibitors, primary screen, cell-based, luminescence, single point; LMP1-induced NF-kappaB luciferase reporter cells; inhibition, % at 12.5 µM; actives 0.69% (n = 350,000); AID 504558, 2011; in the data active = inhibition above about 41%; inconclusive = no clear call, values can overlap the other calls;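 also: 0% = neutral control wells and 100% = reference inhibitor control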
C2C12 statin: suppressors of statin myotoxicity in C2C12 myotubes, primary screen, cell-based, single point, plate reader | AID 602340, 2012 | rescue of ATP level, % at 7.49 µM | C2C12 myotubes + simvastatin, ATP luminescence, 48 h; scaled: DMSO 0, geranylgeraniol control 100 | actives 0.78% (n = 330,000);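 active = mean ATP rescue above about 67%, or every replicate alone reaching that limit, limit read from the data, passing the limit was not always enough; inconclusive = no clear call, values can overlap the other calls; inactive = mean under the limit and some replicate under it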;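 also: myotubes were challenged with 10 µM simvastatin during compound exposure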
MITF act: activators of MITF-driven TRPM1 promoter reporter, primary screen, cell-based, SK-MEL-5, luciferase, single point. SK-MEL-5 TRPM1-promoter luciferase, 24 h; % of positive control, neutral wells = 0. actives 0.75% (n = 300,000). AID 588334, 2011. activation, % at 12.5 µM;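 active = mean activation of at least 80% with every replicate also reaching 80%; inconclusive = mean reaches 80% but some replicate falls short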;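 also: 0% = neutral control wells and 100% = parthenolide positive control wells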
Active calls of the source: *; ? = inconclusive; . = not tested or not shown; ! = not confirmed by another sample.

SMILES	MITF TRPM1 inh	Wnt act	esBAF inh	EBV LMP1 NFkB	C2C12 statin	MITF act
CCOC(=O)c1ccc(/[N+]([O-])=C/c2ccccc2)cc1	-54.5	18.6	53.1*	-23.3	-9.0	57.5
CC(=O)Nc1ccc(NC(=O)CSc2nc3nc(C)cc(C)c3c(=O)[nH]2)cc1	3.5	-3.1	-5.3	-2.5	13.8	0.7
COc1ccc(C(=O)Nc2ccc3c(c2)OCCO3)c(OC)c1	.	55.1*	0.0	-16.4	-0.4	.
CCC1(C)Cc2c(sc3[nH]c(=S)[nH]c(=S)c23)CO1 (stereo not given)	-8.5	-0.4	3.4	-2.0	-16.9	8.9
Cc1ccccc1-c1cc(=O)c2ccccc2o1	-0.2	5.0	23.1	-13.2	-0.3	1.0
COc1ccc(COC(=O)C2=C(C)NC(=O)NC2c2cc(Br)c(O)c(OC)c2)cc1 (stereo not given)	6.7	0.2	3.6	6.4	14.0	.
C[C@@H]1CN([C@H](C)CO)C(=O)c2cc(NS(=O)(=O)c3cccs3)ccc2O[C@@H](C)CCCCO[C@@H]1CN(C)Cc1ccncc1	.	.	-4.5	.	.	.
CCC(=O)Nc1ccc(NC(=O)CSc2nc3cc4c(cc3cc2C)CCC4)cc1	1.7	-1.0	0.1	8.8	7.4	2.2
O=C(CCCCCN1C(=O)c2ccccc2C1=O)Nc1ccc2c(c1)OCCO2	2.4	-0.5	-13.3	-0.9	109.0*	1.8
COc1cc2c(c(OC)c1OC)-c1ccc(OC)c(=O)cc1C(NC(C)=O)CC2 (stereo not given)	66.5*	-14.5	-12.0	11.3	-34.5	-64.8
COc1ccccc1N=c1oc2c(OC)cccc2cc1C(=O)NCc1ccco1	-63.2	.	52.2*	4.5	12.4	66.4
CCOC(=O)CNC(=O)c1sc(NC(=O)c2cccc(F)c2)nc1C	-18.2	.	54.1*	-6.1	-14.2	20.5
COc1ccc(-c2nn(-c3ccccc3)cc2/C=C(\CC(=O)O)c2nc3ccccc3s2)cc1OC	-12.7	10.9	40.3*	3.1	-13.1	12.8
C=CCNC(=O)Nc1ccc2oc(C)nc2c1	-5.5	.	-0.1	0.4	-3.0	9.2
CN(C)CCNc1ncnc2c1sc1nc(N3CCOCC3)c3c(c12)CC(C)(C)SC3	76.8*	-9.4	-16.4	8.1	-28.0	.
CSc1nncn1/N=C/c1ccc2c(c1)OCO2	-3.9	-0.7	3.4	-6.6	106.4*	1.5
CCOC(=O)N1CCN(C(=O)C(=O)NNC(=O)COc2ccc(Cl)c(C)c2)CC1	7.0	0.3	.	-15.9	.	-4.3
CCOc1cc(/C=N\NC(=O)Cc2ccccc2)ccc1OCC(=O)Nc1ccc(C)c(C)c1	64.0*	.	-1.1	-61.9	-22.5	-62.5
Cc1ccccc1C(=O)N/N=C/c1ccc([N+](=O)[O-])s1	93.6*	.	-62.2	-6.8	9.0	-92.7
COc1cc2ccccc2cc1C(=O)Nc1ccccc1N1CCCC1	11.9	0.2	-0.6	-4.6	-48.9	-11.3
O=[N+]([O-])c1ccc(N/N=C/c2ccccc2)c(F)c1	-89.1	33.9*	.	-37.2	.	87.3*
Cc1ccc2[nH]c3c(N4CCN(Cc5ccccc5)CC4)ncnc3c2c1	30.4	.	-33.1	57.8*	-122.3	-29.4
COc1cccc(NC(=O)N2CCc3ccccc3C2)c1	-77.9	25.9	50.1*	-7.5	-13.3	78.9
COc1cccc(N2CCN(CC(=O)NCc3ccccc3)CC2)c1	6.6	-0.6	-6.6	-3.3	-11.6	.
Cc1ccc(NC(=O)Nc2ccc(Cl)c(Cl)c2)nc1	-64.0	18.6	59.9*	-46.4	1.1	.
SMILES	MITF TRPM1 inh	Wnt act	esBAF inh	EBV LMP1 NFkB	C2C12 statin	MITF act
Cc1ccc(SCc2[nH]nc3c2C(c2ccc(C)o2)C(C#N)=C(N)O3)cc1 (stereo not given)	-10.4	-0.7	-9.1	66.3*	7.3	9.0
CCOC(=O)c1c[nH]n(-c2ccc(C)cc2)c1=O	-13.5	5.2	51.8*	4.9	-3.7	15.3
CCNC(=O)[C@@H]1[C@@H](CO)[C@@H]2Cn3c(ccc(-c4ccccc4F)c3=O)[C@@H]2N1C(=O)CC	.	.	2.0	.	-3.9	.
CCC(=O)NC(c1cccs1)c1ccc2cccnc2c1O (stereo not given)	76.2*	0.0	.	74.2*	.	-76.2
O=C(Nc1ccc(OCc2ccccc2)cc1)c1cccs1	-90.5	17.3	68.5*	-34.5	-13.2	.
Cc1ccc(CN2Cc3cccc4c3[C@@H](CC2=O)[C@H](O)[C@H](O)C4)cc1	-7.6	0.7	-1.6	-5.8	2.1	8.5
COc1cccc(C(=O)Nc2ccc(C(=O)O)cc2)c1	-9.5	.	-3.9	-6.1	-4.0	6.0
CN(c1cccc(NC(=O)COc2ccc(Cl)cc2Cl)c1)S(C)(=O)=O	-66.0	37.3*	37.5	-19.5	24.0	.
COc1ccc(CNC(=O)N(C)C[C@@H]2OCc3ccccc3-c3c(n(C)c4ccccc34)C(=O)N([C@@H](C)CO)C[C@@H]2C)cc1	.	-1.3	.	.	.	.
Cc1nnc(NC(=O)c2cccc(S(=O)(=O)N3CCCC3)c2)s1	9.6	0.7	-6.3	0.8	3.0	-8.2
O=C(Nc1cccc(-c2cn3c(n2)SCC3)c1)c1ccc2ccccc2n1	-53.8	41.5*	60.4*	-21.9	2.7	62.5
C[n+]1c2cc(N)ccc2cc2ccc(N)cc21	63.9*	-8.6	-75.6	71.7*!	-96.4	-64.1
CCN(CC)CCOC(=O)c1ccc(NC(=O)/C=C/c2cccs2)cc1	-12.9	?	.	9.2	.	14.6
CCOC(=O)c1sc(NC(=O)C2CC2)cc1C	-31.5	6.0	17.4	-3.4	-29.2	25.9
O=c1c2ccccc2nc2n1-c1ccccc1CCC2	4.5	-2.6	-0.3	21.3	7.4	.
COc1ccccc1OCC(=O)N/N=C/C=C/c1ccc([N+](=O)[O-])o1	75.6*	68.9*	.	-72.2	.	-75.2
O=C(COc1ccccc1[N+](=O)[O-])N/N=C/C=C/c1ccco1	-37.0	21.6	4.5	-8.9	7.5	.
Cc1cc(C)c(C)c(OCC(=O)O/N=C(\N)c2ccccn2)c1	-15.7	.	27.5	-11.9	23.1	14.5
C[C@@H](OC(=O)c1[nH]cnc1C(=O)N1CCc2ccccc2C1)c1ccccc1	12.5	-3.5	5.7	84.9*	13.2	-10.0
O=C1C=C(NCc2ccc(Cl)c(Cl)c2)C2(CCCCC2)O1	-5.0	.	-56.4	7.6	142.3*	13.8
CCOC(=O)c1c(C)[nH]c(C(=O)OCC(=O)Nc2ccccc2)c1C	-8.6	-0.7	-2.6	-2.1	-0.4	8.6
COc1ccc(S(=O)(=O)Nc2ccc3c(c2)C(=O)N([C@H](C)CO)C[C@H](C)[C@@H](CN(C)S(=O)(=O)c2ccc(OC)cc2)O3)cc1	-1.6	-1.9	-6.6	1.5	-25.8	6.3
O=C1OC2(CCCCC2)OC(=O)C1=CNc1ccc2c(c1)OCO2	-36.7	.	56.6*	-31.1	-17.6	35.2
CS(=O)(=O)N(Cc1ccc(Cl)cc1)c1ccc(C(=O)N/N=C/c2cc3ccccc3nc2Cl)cc1	-2.7	.	-7.4	58.1*	2.3	2.8
COc1ccc(-c2nc3c4ccccc4[nH]c(=O)n3n2)cc1	-37.7	59.3*	45.7*	-11.8	11.8	.
CN1C(=O)c2cc(NC(=O)c3cscn3)ccc2OC[C@H]2O[C@H](CC(=O)NCc3ccc(Cl)c(Cl)c3)CC[C@@H]21	.	.	-2.8	.	16.6	.
